Laboratory results taken from the supplement of paper PMC10849652.
Targets with a hit are over-represented here; the source holds about 8,800 in all. About 0.5% of all pairs of compound and target were hits. Values without a mark were called inactive.

How the values were obtained:
Assay in all cases: log2 fold change, soluble protein after heating vs DMSO (PISA); higher = thermal stabilisation; K562 lysate, 10 uM; active = over 0.2 and 3.5 SD of the protein, either way, in both replicates (recomputed)
vemurafenib = compound: CCCS(=O)(=O)Nc1ccc(F)c(C(=O)c2c[nH]c3ncc(-c4ccc(Cl)cc4)cc23)c1F [vemurafenib]
Summary of the method: (§1)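 K562 pellets were dounce-homogenised in PBS pH 7.4 with 1 mM MgCl2, and the crude extract at 1 mg/mL protein was treated with 10 μM compound for 30 min. Aliquots were heated for 3 min across 48°C-58°C, pooled, and brought to 0.5% NP-40 at 4°C; soluble protein was the supernatant after 21,000xg for 90 min. Soluble protein was quantified by TMTpro 16plex LC-MS/MS with channel sums equalised, and reported as log2 fold change in thermal stability against DMSO controls, with values from duplicates.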

[1] = compound: CCCS(=O)(=O)Nc1ccc(F)c(C(=O)c2c[nH]c3ncc(Cl)cc23)c1F
Summary of the method: as §1

barasertib = compound: CCN(CCCOc1ccc2c(Nc3cc(CC(=O)Nc4cccc(F)c4)[nH]n3)ncnc2c1)CCOP(=O)(O)O [barasertib]
Summary of the method: as §1

[2] = compound: CC[C@@H]1C(=O)N(C)c2cnc(Nc3ccc(C(=O)NC4CCN(C)CC4)cc3OC)nc2N1C1CCCC1
Summary of the method: as §1

volasertib = compound: CC[C@@H]1C(=O)N(C)c2cnc(Nc3ccc(C(=O)N[C@H]4CC[C@H](N5CCN(CC6CC6)CC5)CC4)cc3OC)nc2N1C(C)C [volasertib]
Summary of the method: as §1

[3] = compound: CCn1c(C(=O)N(C2CC2)C2CC2)cc2c3c(ncn3C)c(Nc3cc(C)n(C)n3)nc21
Summary of the method: as §1

[4] = compound: CCn1cc(-c2ccnc3[nH]c(-c4cccc(CN(C)C)c4)cc23)c(-c2ccc(NC(=O)N(C)C)cc2)n1
Summary of the method: as §1

[5] = compound: CN1CCC(CNc2ccc3ncc(-c4cccc(OC(F)(F)F)c4)n3n2)CC1
Summary of the method: as §1

saracatinib = compound: CN1CCN(CCOc2cc(OC3CCOCC3)c3c(Nc4c(Cl)ccc5c4OCO5)ncnc3c2)CC1 [saracatinib]
Summary of the method: as §1

sotrastaurin = compound: CN1CCN(c2nc(C3=C(c4c[nH]c5ccccc45)C(=O)NC3=O)c3ccccc3n2)CC1 [sotrastaurin]
Summary of the method: as §1

alvocidib = compound: CN1CC[C@H](c2c(O)cc(O)c3c(=O)cc(-c4ccccc4Cl)oc23)[C@H](O)C1 [alvocidib]
Summary of the method: as §1

Tubastatin A = compound: CN1CCc2c(c3ccccc3n2Cc2ccc(C(=O)NO)cc2)C1 [Tubastatin A]
Summary of the method: as §1

[6] = compound: CNC(=O)C1=CC=CC=C1NC2=NC(=NC=C2Cl)NC3=C(C=C(C=C3)N4CCOCC4)OC
Summary of the method: as §1

defactinib = compound: CNC(=O)c1ccc(Nc2ncc(C(F)(F)F)c(NCc3nccnc3N(C)S(C)(=O)=O)n2)cc1 [defactinib]
Summary of the method: as §1

[7] = compound: CNc1nc(-c2ccc3c(N)n[nH]c3c2)cc(N2C[C@@H](C(=O)NC3CCCCC3)CC[C@H]2C)n1
Summary of the method: as §1

encorafenib = compound: COC(=O)N[C@@H](C)CNc1nccc(-c2cn(C(C)C)nc2-c2cc(Cl)cc(NS(C)(=O)=O)c2F)n1 [encorafenib]
Summary of the method: as §1

[8] = compound: COC(=O)[C@H](CCSC)NC(=O)C1=C(C=C(C=C1)NC[C@H](CS)N)C2=CC=CC=C2
Summary of the method: as §1

alisertib = compound: COc1cc(Nc2ncc3c(n2)-c2ccc(Cl)cc2C(c2c(F)cccc2OC)=NC3)ccc1C(=O)O [alisertib]
Summary of the method: as §1

[9] = compound: COc1cc2nc(-c3cc(F)ccc3O)nc(N[C@@H]3CNC[C@H]3C(C)(C)O)c2cc1OC
Summary of the method: as §1

gefitinib = compound: COc1cc2ncnc(Nc3ccc(F)c(Cl)c3)c2cc1OCCCN1CCOCC1 [gefitinib]
Summary of the method: as §1

UniProt Q8N1S5, sequence (Q8N1S5 whole entry, looked up): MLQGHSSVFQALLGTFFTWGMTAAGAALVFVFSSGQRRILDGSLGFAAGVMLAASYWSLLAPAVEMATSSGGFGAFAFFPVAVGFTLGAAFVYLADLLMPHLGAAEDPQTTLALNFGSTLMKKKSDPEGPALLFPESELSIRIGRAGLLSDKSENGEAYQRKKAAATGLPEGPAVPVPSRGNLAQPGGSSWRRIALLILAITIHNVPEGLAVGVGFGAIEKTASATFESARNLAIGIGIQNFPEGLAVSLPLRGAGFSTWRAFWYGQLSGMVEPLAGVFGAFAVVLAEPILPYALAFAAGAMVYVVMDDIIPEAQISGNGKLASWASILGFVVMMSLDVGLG
UniProt P19623, sequence (P19623 whole entry, looked up): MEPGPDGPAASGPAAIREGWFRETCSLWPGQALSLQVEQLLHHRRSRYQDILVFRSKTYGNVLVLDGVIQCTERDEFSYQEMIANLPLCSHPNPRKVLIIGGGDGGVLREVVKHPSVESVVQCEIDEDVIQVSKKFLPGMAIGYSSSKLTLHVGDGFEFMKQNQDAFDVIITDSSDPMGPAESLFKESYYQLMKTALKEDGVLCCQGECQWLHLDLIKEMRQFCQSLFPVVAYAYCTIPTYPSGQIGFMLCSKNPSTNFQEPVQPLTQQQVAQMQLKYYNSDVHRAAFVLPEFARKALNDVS
UniProt Q96BD8, sequence (Q96BD8 whole entry, looked up): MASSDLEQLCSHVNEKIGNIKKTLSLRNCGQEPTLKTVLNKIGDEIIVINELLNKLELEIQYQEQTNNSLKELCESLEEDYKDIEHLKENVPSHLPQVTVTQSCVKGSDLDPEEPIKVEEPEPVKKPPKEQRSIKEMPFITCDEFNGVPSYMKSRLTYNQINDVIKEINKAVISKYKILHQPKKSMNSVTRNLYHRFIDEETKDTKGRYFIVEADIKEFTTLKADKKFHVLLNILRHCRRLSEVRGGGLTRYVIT
UniProt Q8WVK7, sequence (Q8WVK7 whole entry, looked up): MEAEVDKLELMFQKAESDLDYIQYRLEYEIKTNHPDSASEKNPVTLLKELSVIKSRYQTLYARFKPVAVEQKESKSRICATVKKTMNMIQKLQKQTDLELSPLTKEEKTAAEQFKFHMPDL
UniProt Q13586, sequence (Q13586 whole entry, looked up): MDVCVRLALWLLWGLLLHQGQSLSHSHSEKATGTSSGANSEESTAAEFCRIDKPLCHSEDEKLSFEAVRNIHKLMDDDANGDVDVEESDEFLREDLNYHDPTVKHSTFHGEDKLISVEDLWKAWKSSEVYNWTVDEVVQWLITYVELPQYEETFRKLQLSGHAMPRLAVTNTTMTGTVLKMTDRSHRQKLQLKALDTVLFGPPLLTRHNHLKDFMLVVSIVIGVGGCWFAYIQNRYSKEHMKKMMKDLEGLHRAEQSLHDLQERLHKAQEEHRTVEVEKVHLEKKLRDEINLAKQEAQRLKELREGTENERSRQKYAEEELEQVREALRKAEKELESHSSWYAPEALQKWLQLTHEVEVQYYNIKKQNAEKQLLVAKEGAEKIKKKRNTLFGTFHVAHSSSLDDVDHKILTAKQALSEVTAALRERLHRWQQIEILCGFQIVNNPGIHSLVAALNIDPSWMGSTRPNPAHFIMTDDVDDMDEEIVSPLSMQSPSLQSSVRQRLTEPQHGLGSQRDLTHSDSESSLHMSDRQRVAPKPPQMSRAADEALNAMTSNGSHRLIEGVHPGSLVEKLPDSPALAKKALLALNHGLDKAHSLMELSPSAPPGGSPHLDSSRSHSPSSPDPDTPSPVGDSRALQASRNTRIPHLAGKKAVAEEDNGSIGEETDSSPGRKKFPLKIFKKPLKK
UniProt Q8IX90, sequence (Q8IX90 whole entry, looked up): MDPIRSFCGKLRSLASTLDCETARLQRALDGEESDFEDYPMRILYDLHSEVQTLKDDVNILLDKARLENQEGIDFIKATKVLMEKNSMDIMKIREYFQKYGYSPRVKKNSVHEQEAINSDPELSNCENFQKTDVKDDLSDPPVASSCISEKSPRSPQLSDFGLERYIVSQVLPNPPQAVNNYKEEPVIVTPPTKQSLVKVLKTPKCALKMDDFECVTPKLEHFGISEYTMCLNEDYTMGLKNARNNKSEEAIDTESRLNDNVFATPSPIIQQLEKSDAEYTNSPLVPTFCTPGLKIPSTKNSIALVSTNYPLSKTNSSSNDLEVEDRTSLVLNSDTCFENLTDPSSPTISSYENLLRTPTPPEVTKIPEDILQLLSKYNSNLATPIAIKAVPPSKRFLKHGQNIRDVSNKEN
UniProt Q96KF7, sequence (Q96KF7 whole entry, looked up): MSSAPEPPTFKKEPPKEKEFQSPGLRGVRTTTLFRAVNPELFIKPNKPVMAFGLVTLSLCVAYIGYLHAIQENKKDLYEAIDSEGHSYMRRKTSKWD
UniProt Q92540, sequence (Q92540 whole entry, looked up): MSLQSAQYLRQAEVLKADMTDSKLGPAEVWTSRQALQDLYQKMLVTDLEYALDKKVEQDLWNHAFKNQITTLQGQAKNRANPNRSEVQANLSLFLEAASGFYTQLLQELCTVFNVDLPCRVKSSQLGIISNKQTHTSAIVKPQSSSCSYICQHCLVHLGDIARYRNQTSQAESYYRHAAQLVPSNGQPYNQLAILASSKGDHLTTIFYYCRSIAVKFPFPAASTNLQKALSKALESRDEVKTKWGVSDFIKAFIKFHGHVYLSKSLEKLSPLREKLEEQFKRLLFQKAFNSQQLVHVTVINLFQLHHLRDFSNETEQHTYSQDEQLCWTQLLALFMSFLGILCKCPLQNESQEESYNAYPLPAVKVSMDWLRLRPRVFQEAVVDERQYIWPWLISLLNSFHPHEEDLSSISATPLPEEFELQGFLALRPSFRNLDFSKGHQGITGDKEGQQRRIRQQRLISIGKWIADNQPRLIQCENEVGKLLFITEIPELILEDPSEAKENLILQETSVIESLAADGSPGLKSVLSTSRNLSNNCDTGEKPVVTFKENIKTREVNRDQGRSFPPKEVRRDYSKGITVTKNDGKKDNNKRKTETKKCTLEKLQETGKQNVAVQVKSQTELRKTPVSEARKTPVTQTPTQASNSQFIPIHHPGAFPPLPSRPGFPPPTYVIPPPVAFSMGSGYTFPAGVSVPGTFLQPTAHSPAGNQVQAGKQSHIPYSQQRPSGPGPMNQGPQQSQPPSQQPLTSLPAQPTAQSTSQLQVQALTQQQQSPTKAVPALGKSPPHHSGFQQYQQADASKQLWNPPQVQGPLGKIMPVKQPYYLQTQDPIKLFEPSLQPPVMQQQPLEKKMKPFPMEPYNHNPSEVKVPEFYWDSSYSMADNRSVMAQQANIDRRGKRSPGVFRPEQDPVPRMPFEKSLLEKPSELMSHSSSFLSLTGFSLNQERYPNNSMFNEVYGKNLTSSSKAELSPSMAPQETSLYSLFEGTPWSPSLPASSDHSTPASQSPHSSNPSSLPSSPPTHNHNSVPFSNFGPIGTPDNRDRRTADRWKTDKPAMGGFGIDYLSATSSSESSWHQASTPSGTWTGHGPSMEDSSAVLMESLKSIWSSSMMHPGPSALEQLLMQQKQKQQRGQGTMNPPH
UniProt Q15208, sequence (Q15208 whole entry, looked up): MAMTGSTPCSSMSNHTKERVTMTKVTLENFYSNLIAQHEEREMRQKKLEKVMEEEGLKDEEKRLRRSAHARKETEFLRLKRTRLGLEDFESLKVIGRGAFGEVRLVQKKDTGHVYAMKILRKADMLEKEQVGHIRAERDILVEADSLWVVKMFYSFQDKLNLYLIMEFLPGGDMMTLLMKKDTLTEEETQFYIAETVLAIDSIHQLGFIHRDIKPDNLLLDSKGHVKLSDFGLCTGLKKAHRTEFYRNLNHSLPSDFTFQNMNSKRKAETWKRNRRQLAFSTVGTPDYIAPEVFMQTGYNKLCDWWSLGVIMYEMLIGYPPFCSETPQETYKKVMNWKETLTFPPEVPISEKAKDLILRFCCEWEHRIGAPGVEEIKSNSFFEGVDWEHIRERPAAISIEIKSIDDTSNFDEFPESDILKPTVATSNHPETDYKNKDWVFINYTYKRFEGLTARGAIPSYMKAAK
UniProt Q96EX1, sequence (Q96EX1 whole entry, looked up): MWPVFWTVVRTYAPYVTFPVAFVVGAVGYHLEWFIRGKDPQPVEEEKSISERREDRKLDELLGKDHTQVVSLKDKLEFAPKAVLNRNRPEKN
UniProt P53814, sequence (P53814 whole entry, looked up): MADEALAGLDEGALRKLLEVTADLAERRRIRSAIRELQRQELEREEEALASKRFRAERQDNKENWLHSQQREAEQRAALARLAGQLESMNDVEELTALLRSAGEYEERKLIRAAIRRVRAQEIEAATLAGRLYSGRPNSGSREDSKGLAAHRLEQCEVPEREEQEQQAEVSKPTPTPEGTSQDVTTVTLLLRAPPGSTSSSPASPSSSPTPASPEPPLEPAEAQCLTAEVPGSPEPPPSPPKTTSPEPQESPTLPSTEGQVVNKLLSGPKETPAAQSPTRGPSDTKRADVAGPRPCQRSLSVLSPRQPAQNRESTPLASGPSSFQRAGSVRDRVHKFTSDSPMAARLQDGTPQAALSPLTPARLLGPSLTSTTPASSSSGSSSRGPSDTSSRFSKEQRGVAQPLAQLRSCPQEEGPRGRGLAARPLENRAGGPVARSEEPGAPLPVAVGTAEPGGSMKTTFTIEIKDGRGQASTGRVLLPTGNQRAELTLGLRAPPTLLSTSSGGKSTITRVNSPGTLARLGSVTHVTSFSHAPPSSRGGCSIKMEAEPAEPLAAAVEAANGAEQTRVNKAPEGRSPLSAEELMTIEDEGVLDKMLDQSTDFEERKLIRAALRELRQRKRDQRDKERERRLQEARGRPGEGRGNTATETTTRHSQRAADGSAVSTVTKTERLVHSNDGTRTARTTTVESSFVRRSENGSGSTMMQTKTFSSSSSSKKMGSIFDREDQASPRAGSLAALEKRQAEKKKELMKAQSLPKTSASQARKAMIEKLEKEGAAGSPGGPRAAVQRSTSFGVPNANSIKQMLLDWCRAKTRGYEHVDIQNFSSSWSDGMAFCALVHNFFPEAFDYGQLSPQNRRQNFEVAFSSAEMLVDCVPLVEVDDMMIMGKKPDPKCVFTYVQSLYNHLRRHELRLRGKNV

Target | log2 fold change (vemurafenib) | log2 fold change [1] | log2 fold change (barasertib) | log2 fold change [2] | log2 fold change (volasertib) | log2 fold change [3] | log2 fold change [4] | log2 fold change [5] | log2 fold change (saracatinib) | log2 fold change (sotrastaurin) | log2 fold change (alvocidib) | log2 fold change (Tubastatin A) | log2 fold change [6] | log2 fold change (defactinib) | log2 fold change [7] | log2 fold change (encorafenib) | log2 fold change [8] | log2 fold change (alisertib) | log2 fold change [9] | log2 fold change (gefitinib)
SKA1 (UniProt Q96BD8) | -0.004 | -0.01 | -0.017 | -0.234 (active) | -0.121 | 0.003 | -0.167 | 0.021 | 0.071 | 0.066 | -0.046 | -0.064 | 0.001 | 0.015 | -0.008 | 0.129 | -0.055 | -0.017 | 0.017 | -0.006
SRM (UniProt P19623) | -0.004 | -0.003 | -0.008 | -0.02 | -0.034 | -0.001 | 0.015 | 0 | 0.02 | 0.011 | 0.008 | -0.014 | -0.014 | -0.03 | -0.03 | -0.011 | 0.083 | -0.03 | 0.016 | 0.011
SMG7 (UniProt Q92540) | 0.073 | 0.011 | 0.098 | 0.071 | -0.044 | 0.074 | -0.038 | -0.014 | 0.045 | -0.02 | -0.003 | 0.008 | 0.018 | 0.076 | -0.017 | 0.025 | 0.202 | 0.015 | 0.132 | 0.032
SKA2 (UniProt Q8WVK7) | 0 | 0.014 | 0.078 | 0 | -0.043 | 0.02 | -0.032 | -0.015 | 0.028 | -0.097 | 0.003 | -0.119 | -0.077 | -0.014 | -0.02 | 0.032 | -0.001 | 0.036 | -0.009 | 0.006
SMIM8 (UniProt Q96KF7) | 0.037 | 0.048 | 0.088 | -0.003 | 0.012 | 0.057 | -0.382 (active) | 0.177 | -0.071 | -0.027 | -0.01 | 0.034 | -0.041 | 0.034 | 0.066 | 0.028 | 0.078 | 0.062 | 0.014 | -0.015
SMTN isoform 6 (UniProt P53814) | 0.021 | 0.061 | 0.018 | -0.007 | -0.078 | -0.026 | -0.036 | -0.006 | 0.013 | -0.051 | -0.04 | -0.019 | 0.071 | -0.103 | -0.013 | -0.002 | -0.085 | 0.055 | -0.005 | 0.005
SLC39A11 (UniProt Q8N1S5) | -0.082 | 0.073 | -0.126 | 0.067 | 0.011 | 0.028 | -0.043 | 0.147 | -0.108 | -0.009 | -0.02 | -0.065 | 0.107 | 0.338 | -0.111 | -0.059 | -0.23 | -0.047 | 0.097 | 0.059
STK38 (UniProt Q15208) | -0.046 | -0.012 | 0.031 | -0.112 | -0.092 | 0.019 | 0.122 | 0.002 | -0.019 | 0.02 | 0.014 | -0.056 | 0.912 (active) | 0.502 (active) | -0.037 | -0.033 | 0.056 | 0.003 | 0.266 | 0.005
SMIM12 (UniProt Q96EX1) | 0.023 | 0.024 | 0.106 | 0.129 | -0.004 | 0.08 | 0.355 (active) | -0.269 | 0.041 | 0.025 | 0.22 | 0.007 | 0.065 | 0.025 | 0.07 | -0.067 | -0.018 | 0.018 | -0.044 | -0.033
SLC25A25 isoform 3 (UniProt Q6KCM7) | -0.011 | -0.012 | 0.004 | 0.012 | 0.03 | 0.007 | -0.012 | -0.053 | 0.016 | -0.016 | 0.014 | 0.015 | 0.007 | 0.029 | 0.003 | 0.035 | 0.012 | -0.011 | 0.025 | 0.037
STK36 (UniProt Q9NRP7) | 0.188 | 0.038 | -0.073 | 0.302 | 0.01 | -0.445 | -0.532 | 0.442 | 0.077 | -0.072 | -0.33 | 0.331 | -0.048 | -0.263 | 0.528 | -0.027 | 0.042 | 0.081 | 0.199 | -0.093
TANGO6 (UniProt Q9C0B7) | 0.062 | -0.113 | 0.036 | 0.023 | 0.042 | -0.054 | -0.187 | 0.121 | -0.011 | 0.081 | -0.094 | -0.031 | -0.005 | -0.047 | 0 | -0.024 | -0.009 | -0.022 | 0.027 | 0.117
STK39 (UniProt Q9UEW8) | 0.002 | 0.01 | 0.012 | -0.046 | -0.048 | 0.001 | -0.013 | -0.027 | -0.002 | 0.02 | 0.011 | -0.128 | -0.015 | 0 | -0.026 | -0.021 | 0.164 | -0.055 | 0.02 | 0.028
SNX6, A0A0A0MRI2 | 0.005 | 0.025 | 0.006 | -0.111 | -0.05 | 0.026 | 0.21 | -0.126 | -0.002 | -0.013 | 0.076 | -0.051 | 0.004 | 0.008 | -0.024 | 0.007 | 0.171 | -0.008 | -0.003 | -0.01
SKA3 (UniProt Q8IX90) | 0.047 | 0.011 | -0.062 | 0.016 | 0.007 | -0.018 | -0.027 | 0.023 | 0.017 | 0.028 | -0.035 | -0.056 | 0.03 | 0.035 | 0.04 | 0.023 | -0.051 | 0.039 | -0.012 | 0.063
STIM1 (UniProt Q13586) | 0.003 | 0.012 | 0.036 | -0.076 | 0.006 | 0.048 | 0.259 | -0.205 | 0.003 | -0.01 | 0.008 | -0.056 | -0.041 | -0.018 | 0.024 | 0.003 | -0.016 | 0.008 | -0.106 | -0.013
